Screening results as filed in PubChem.
Shown are actives, neighbours in structure and some others; about 27% of the full set was active somewhere.
EphB4 ephrin blk: EphB4-ephrin-B2 interaction antagonism; P54760; EphB4 LBD / TNYL-RAW-Alexa532 peptide, fluorescence polarization; inhibition, % at 7 µM; 97,000 tested, 0.15% active;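 active means inhibition above the screen-wide mean inhibition plus 3 SD, cut at about 15% in these data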;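 further: 0% = DMSO wells and 100% = excess unlabeled TNYL-RAW peptide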
CYP2C9 inh: blocks human cytochrome P450 2C9. CYP2C9 Supersomes, luciferin-H conversion, luminescence. AID 777. 96,000 tested, 20% active. inhibition, % at 5 µM. P11712;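 active means blocking of liver enzyme CYP2C9 beyond about 50% at 5 µM, limit read from the data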
CYP2C9 act: activators of human CYP2C9; 96,000 tested, 1.4% active; activation factor at 5 µM; recombinant CYP2C9, luciferin-H conversion, luminescence; hits give high values; factor 1 = untreated enzyme, 0 = blocked;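 active means activation factor of 2 or more for CYP2C9 at a 5 µM dose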;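 further: 0 = sulfaphenazole-blocked wells and 1 = vehicle-only wells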
CYP2C19 act: activators of human cytochrome P450 2C19. 96,000 tested, under 10 active. recombinant CYP2C19, luciferin-H EGE luminescence; hits give high values; 0 = fully inhibited enzyme, 1 = untreated enzyme. activation factor at 5 µM. P33261;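 active means activation factor of at least 2 at 5 µM in the primary screen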;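 further: 0 = wells with 2.5 mM tranylcypromine and 1 = vehicle-only wells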
Target sequence (P33261 whole entry, looked up): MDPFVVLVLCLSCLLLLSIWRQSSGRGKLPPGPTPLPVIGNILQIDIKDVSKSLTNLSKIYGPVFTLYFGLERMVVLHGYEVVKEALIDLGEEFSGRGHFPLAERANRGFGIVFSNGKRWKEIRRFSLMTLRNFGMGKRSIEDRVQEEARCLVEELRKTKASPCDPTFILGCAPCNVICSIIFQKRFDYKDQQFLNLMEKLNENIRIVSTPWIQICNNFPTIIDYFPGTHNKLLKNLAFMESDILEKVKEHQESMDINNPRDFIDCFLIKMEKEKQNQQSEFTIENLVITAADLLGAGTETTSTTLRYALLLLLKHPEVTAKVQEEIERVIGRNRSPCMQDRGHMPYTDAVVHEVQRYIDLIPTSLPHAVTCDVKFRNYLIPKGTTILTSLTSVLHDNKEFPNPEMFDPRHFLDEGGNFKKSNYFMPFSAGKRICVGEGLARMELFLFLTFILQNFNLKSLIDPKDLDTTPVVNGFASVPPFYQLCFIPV
CYP2C19 inh: inhibitors of human CYP2C19 | AID 778 | 96,000 tested, 21% active | P33261 | CYP2C19 Supersomes, luciferin-H EGE luminescence, 30 min | inhibition, % at 5 µM;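 active means CYP2C19 inhibition above a set limit at 5 µM in the primary screen, cut at about 50% in these data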;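 further: plate controls were negative control wells for no effect and 2.5 mM tranylcypromine positive control for full effect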
* = called active by the depositor; nt = no result given.

SMILES | EphB4 ephrin blk | CYP2C9 inh | CYP2C9 act | CYP2C19 act | CYP2C19 inh
CCCc1nc(N2CCOCC2)c(C#N)c2c1CCCC2 | -5 | 72* | 0.3 | 0.2 | 82*
CN(C)CCCNS(=O)(=O)c1ccc(N2CCC(c3ccc(Cl)cc3)=N2)cc1 | 9 | 16 | 0.8 | 0.9 | 14
O=C(/C=C(\O)c1ccc(Cl)cc1)C(=O)NNC(=O)C(O)(c1ccccc1)c1ccccc1 | -3 | 9 | 0.9 | 1.1 | -7
Cc1cc(Cl)ccc1OCCCC(=O)N1CCOCC1 | 10 | -79 | 1.8 | 0 | 98*
O=C(CSc1nc2ccccc2c(=O)[nH]1)c1cccs1 | -5 | 66* | 0.3 | 0.6 | 39
CCOC(=O)c1ccc(NC(=O)Nc2ccc3c(c2)OCCO3)cc1 | 4 | nt | nt | nt | nt
CCc1ccc(C2NC(C(=O)O)CS2)cc1 (configuration not stated) | 3 | -9 | 1.1 | 1 | 0
CCOC(=O)c1cnc(-n2nc(C)cc2C)nc1NCCc1ccccc1 | 6 | 92* | 0.1 | 0.2 | 83*
Cc1ccccc1NC1=C(Cl)C(=O)OC1NC(=O)c1ccccc1 (configuration not stated) | 5 | 72* | 0.3 | 0.4 | 61*
CC(C)C(OC(=O)c1ccco1)C(=O)NCc1cccs1 (configuration not stated) | -11 | 35 | 0.6 | 0.3 | 69*
CCOC(=O)c1[nH]c(COC(=O)c2ccccc2NC(=O)c2ccco2)c(C(=O)OCC)c1C | 5 | 88* | 0.1 | 0.5 | 50
O=C(O)/C=C\C(=O)Nc1ccccc1C#Cc1ccccc1 | -4 | 62* | 0.4 | 1 | 3
COc1ccc(Cl)cc1C(=O)N(Cc1nc(-c2cccc(C)c2)no1)C(C)C | -3 | 30 | 0.7 | 0.1 | 88*
CCC(=O)Nc1cc(C)c(NC(=O)c2ccccc2OC)cn1 | -4 | -157 | 2.6* | 0.8 | 16
O=C(c1sc2ccccc2c1Cl)N(Cc1ccccc1)C1CCS(=O)(=O)C1 (configuration not stated) | 7 | 68* | 0.3 | 0.5 | 52*
CCOC(=O)C1CCCC(NS(=O)(=O)c2ccc(NC(C)=O)cc2)C1 (configuration not stated) | -1 | 77* | 0.2 | 0.4 | 58*
Nc1cc2c(cc1C(=O)c1ccccc1)OCCO2 | -3 | 29 | 0.7 | 0.5 | 51*
CCN(CC)C(=O)CN1C(=O)C2CC=C(Cl)CC2C1=O (configuration not stated) | 5 | -2 | 1 | 1 | 1
COc1ccc(CCNC(=O)Cn2nnc(-c3cccc(OC)c3OC)n2)cc1OC | 1 | 22 | 0.8 | 0.6 | 43
Cc1cc(C)n(CCO)c(=O)n1 | 9 | 14 | 0.9 | 1 | 2
Clc1ccc(Cc2nn3c(Cn4nnc5ccccc54)nnc3s2)cc1 | 5 | 73* | 0.3 | 0.5 | 48
CC(C)NS(=O)(=O)c1ccc(CCC(=O)NCc2ccc3c(c2)OCO3)cc1 | 3 | nt | nt | nt | nt
C=CCN1C(=O)C(Cc2ccc(C)cc2)S/C1=N/N=C/c1ccco1 (configuration not stated) | 3 | 25 | 0.7 | 1 | 5
O=c1c2ccccc2nc(SCc2nc3ccccc3s2)n1Cc1ccco1 | -3 | 55* | 0.5 | 0.8 | 16
N#CC1=C(N)NC(SCC(=O)Nc2ccc(Br)cc2)=C(C#N)C12CCCCC2 | -3 | 96* | 0 | 0 | 100*
SMILES | EphB4 ephrin blk | CYP2C9 inh | CYP2C9 act | CYP2C19 act | CYP2C19 inh
CC(C)CC(=O)NC(NC(=S)Nc1cccc2cccnc12)C(Cl)(Cl)Cl (configuration not stated) | 0 | 25 | 0.7 | 1 | 2
O=C1C=C(NCc2ccc(Cl)c(Cl)c2)C2(CCCCC2)O1 | -5 | 38 | 0.6 | 0.2 | 77*
O=C(c1ccc(Cl)c(S(=O)(=O)NCc2ccco2)c1)N1CCN(c2ccccc2F)CC1 | 2 | 37 | 0.6 | 0.6 | 39
O=C(c1ccccc1)c1ccncc1 | -3 | 28 | 0.7 | 0.8 | 21
COc1ccccc1NC(=O)c1ccccc1-c1nc(-c2ccccc2OC)no1 | 10 | 78* | 0.2 | 0.4 | 64*
Cc1ccc(NC(=S)N/N=C/c2ccc(Cl)c([N+](=O)[O-])c2)cc1 | 6 | 56* | 0.4 | 0.8 | 22
Cc1cc(C)n(C(=O)c2ccc(NC(=O)CC(C)C)cc2)n1 | 6 | -56 | 1.6 | 0.5 | 50
O=C(Nc1ccccc1-c1ccccc1)c1cnccn1 | 4 | 41 | 0.6 | 0.5 | 49
COC(=O)c1sc(NC(=O)C2CCCO2)c(C(=O)OC)c1C (configuration not stated) | 2 | 40 | 0.6 | 0.5 | 51*
Nc1nonc1C(=Nc1ccccc1)NO | 4 | 7 | 0.9 | 0.9 | 9
O=C(O)C1CC(=O)N(Cc2ccccc2)C1 (configuration not stated) | -4 | -40 | 1.4 | 1 | -2
O=C(NCCCn1ccnc1)c1ccco1 | -3 | 6 | 0.9 | 0.9 | 15
CCOC(=O)c1nnn(-c2nonc2N)c1CS(=O)(=O)c1ccccc1 | -5 | 37 | 0.6 | 0.4 | 63*
CCCCC(=O)Nc1ccc(NC(=O)c2ccccc2OC)cn1 | 6 | -247 | 3.5* | 0.2 | 78*
COc1ccc(CC(=O)N2CCN(c3ccccn3)CC2)cc1 | -3 | nt | nt | nt | nt
CC(C)C(c1nnnn1Cc1ccc(F)cc1)N1CCSCC1 (configuration not stated) | -1 | nt | nt | nt | nt
COc1ccccc1NS(=O)(=O)c1ccc(C(=O)OCC(=O)NCc2ccco2)cc1 | 0 | 85* | 0.2 | 0.2 | 84*
C=CCn1c(COc2ccccc2)nnc1SCC(=O)Nc1ccc2c(c1)OCCO2 | -12 | 23 | 0.8 | 0.8 | 19
COc1ccccc1C(=O)C1Nc2ccccc2-c2nnc(SC)nc2O1 (configuration not stated) | 1 | nt | nt | nt | nt
COc1cc(C(=O)Nc2ccccc2N2CCN(S(C)(=O)=O)CC2)cc(OC)c1OC | -2 | 79* | 0.2 | 0.9 | 14
Cc1ccc2c(c1)N(CCC(=O)NCC1CCCO1)C(=O)CO2 (configuration not stated) | -11 | -2 | 1 | 0.7 | 30
Clc1cccc(-c2nc(NCc3cccnc3)c3ccccc3n2)c1 | 0 | 37 | 0.6 | 1 | 4
Cc1ccc(NC(=S)NCc2cccs2)cc1 | -3 | 29 | 0.7 | 0.4 | 57*
Cc1ccc(C)c(NS(=O)(=O)c2cc(C(N)=O)ccc2C)c1 | -1 | 2 | 1 | 0.2 | 76*
O=C1Nc2cc(Cl)c(Cl)cc2N(O)N1c1cccc(Cl)c1 | -2 | 52* | 0.5 | 1.1 | -10
Cc1cc(C)cc(N2CCN(C(=O)N3CCOCC3)CC2)c1 | -2 | -1 | 1 | 0.9 | 9
C/C(CC(=O)NCc1ccco1)=N\NC(=O)C(c1ccccc1)c1ccccc1 | -5 | 51* | 0.5 | 0.9 | 6
CC(C)CN(CC(C)C)S(=O)(=O)N1CCC(C(=O)NCCc2ccc(Cl)cc2)CC1 | 0 | 54* | 0.5 | 0.5 | 54*
COc1cc(C2c3c(oc4ccccc4c3=O)C(=O)N2Cc2ccco2)ccc1O (configuration not stated) | -5 | 42 | 0.6 | 0.6 | 37
CCOC(=O)c1csc(NC(=O)c2ccc(S(=O)(=O)N(C)C)cc2)n1 | -2 | 10 | 0.9 | 0.9 | 6
